Compounds with a hit are over-represented: about 19% of the library has one in this group of screens.
Pf growth 48h = inhibits P. falciparum growth in the first generation, 48 h. P. falciparum luciferase growth in erythrocytes, 48 h. Potency, µM (top dose mostly 28.7 µM), most hits filed as inhibitors. 310,000 tested, 5.9% active
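Cell-based growth assay: transgenic P. falciparum expressing firefly luciferase, cultured in red cells within RPMI 1640 containing 0.5% w/v Albumax, 24 mM bicarbonate and gentamycin. A drop in luciferase activity indicates inhibition.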
Shiga toxin inh = inhibitors of Shiga toxin in Vero cells. AID 2315. 290,000 tested, 9.2% active. Vero cells, Shiga toxin protein synthesis inhibition reporter. inhibition, % at 38.7 µM; in the data active = inhibition mostly above about 28%, no sharp cut-off; inactive = mostly below about 43%
Lassa entry inh = inhibitors of Lassa virus binding or cell entry | Lassa virus pseudotype entry inhibition, cell reporter | 300,000 tested, 1.2% active | Potency, µM (titrated, usually from 37.9 µM), actives largely listed as inhibitors; calls by dose curve; tested in HEK293 cells; also: nearly all actives have a fitted effect of over 50% in size
CHX counter = affects cycloheximide protein synthesis inhibition readout, counter-screen; cell reporter, cycloheximide protein synthesis inhibition counterscreen; max response, %; 300,000 tested, 12% active; in the data active = max response mostly above about 13%, no sharp cut-off; inactive = mostly below about 14%; also: read at 38.3 µM for the half of the compounds with a filed dose
Marburg entry inh = blocks Marburg virus binding to or entry into cells | Marburg virus pseudotyped entry inhibition, cell reporter | Potency, µM (titrated, usually from 37.8 µM), actives largely listed as inhibitors | 300,000 tested, 1.8% active | AID 540276; calls by dose curve; tested in HEK293 cells
Pf growth 96h = P. falciparum growth inhibition at 96 hour, primary screen for plastid delayed-death inhibitors; Potency, µM (titrated, usually from 28.7 µM), actives largely listed as inhibitors; P. falciparum luciferase reporter growth, 96 h; 320,000 tested, 6.9% active; AID 504834
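Compounds incubated with erythrocytes infected by luciferase-expressing P. falciparum (2% hematocrit, 0.05% parasitemia final) for 96 hours, 37 C in 5% CO2. Growth inhibition scored as decreased luciferase luminescence.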
Of the large screens only hits and unclear results are named; the others gave an inactive call. Unless noted, calls follow the shape of the dose curve; as a rule, active = well fitted inhibition curve with a large enough effect; inconclusive = small, poorly fitted or top-dose-only effect, or another doubt; inactive = no such curve, though single readings can be large or run the other way.

COc1ccc(-c2noc(CNC(=O)COc3cccc(C)c3C)n2)cc1	Lassa entry inh inconclusive (no result: Pf growth 48h, Shiga toxin inh, CHX counter, Pf growth 96h)
CCOC(=O)C1(Cc2ccccc2)CCCN(C2CCN(C(C)=O)CC2)C1 (stereo not given)	Pf growth 48h inconclusive, Marburg entry inh inconclusive, Pf growth 96h inconclusive
O=C(NCc1ccccc1)C1(CC2CC(c3ccccc3)=NO2)CCNCC1 (stereo not given)	Pf growth 48h 12µM, Pf growth 96h inconclusive (no result: Shiga toxin inh, Lassa entry inh, CHX counter, Marburg entry inh)
CCN(CC)C1=NC=CC(c2ccccc2)=CC1C (stereo not given)	Marburg entry inh inconclusive
CC(C)(C)c1ccc(OCCC(=O)OCC(=O)NC(=O)NC2CCCC2)cc1	Pf growth 48h inconclusive (no result: Shiga toxin inh, CHX counter)
CCc1c(C)nc2cc(-c3cccc(Br)c3)[nH]n2c1=O	Pf growth 48h inconclusive, Shiga toxin inh 80, CHX counter 38 (no result: Lassa entry inh, Marburg entry inh)
CSCCCNC(=S)Nc1ccc(N2CCOCC2)cc1	none (no result: Lassa entry inh)
Cc1c(C)c2c(c(C)c1O)CCC(C)(CN1CCN(c3cc(N4CCCC4)nc(N4CCCC4)n3)CC1)O2 (stereo not given)	Marburg entry inh 10µM (no result: Pf growth 48h, Shiga toxin inh, Lassa entry inh, CHX counter, Pf growth 96h)
CC(=O)N1CCc2ccc(S(=O)(=O)N3CCc4ccccc43)cc21	Pf growth 48h 13µM (no result: Lassa entry inh, Marburg entry inh)
CC(C)(C)NC(=O)c1ccc(NC(=O)CSc2ccccc2)cc1	CHX counter 15
Cc1ccc(S(=O)(=O)N(Cc2ccccc2)c2ccccc2C(=O)NCc2cccnc2)cc1	Pf growth 48h 5.22µM, Lassa entry inh inconclusive, Marburg entry inh inconclusive
COc1ccc(/C=N/NC(=O)c2cccc(C(=O)N/N=C/c3ccc(OC)cc3)n2)cc1	none (no result: Lassa entry inh, Marburg entry inh)
O=C(C1CC1)N(Cc1ccco1)c1nc(-c2ccccc2)cs1	Pf growth 48h inconclusive, CHX counter 8.3, Pf growth 96h inconclusive
Oc1ccc(C2N=C(c3ccccc3)NC(c3ccccc3)=N2)cc1	Pf growth 96h 12µM
CCC/C=N/NC(=O)c1cc(Br)ccc1O	none
C/C(=N\NC(=O)c1cccc(C)c1)c1cccc(NC(=O)c2ccco2)c1	CHX counter 18.6
O=C(Nc1ccon1)c1ccc(N2CCCCC2)c([N+](=O)[O-])c1	Shiga toxin inh 99.0, CHX counter 45.5, Pf growth 96h inconclusive
COc1cccc(/C=N/NC(=O)CCn2nnc3ccccc32)c1	none
CCCCN(C(=O)CCC(=O)Nc1cc(C)on1)C(C(=O)NC(C)(C)CC)c1cccc(OC)c1OC (stereo not given)	Pf growth 48h inconclusive (no result: Lassa entry inh, Marburg entry inh)
CN(C)S(=O)(=O)c1cccc(NC(=O)c2c[nH]c3ccccc23)c1	Shiga toxin inh 64, Lassa entry inh inconclusive, CHX counter 16, Marburg entry inh inconclusive
CSc1nc2ccccc2n1CC(=O)Nc1c(C)n(C)n(-c2ccccc2)c1=O	Pf growth 96h 10.4µM
CCCOC1CCCN(C(=O)CCc2nnc(CCCCc3ccccc3)o2)C1 (stereo not given)	Pf growth 48h inconclusive, Shiga toxin inh 41, CHX counter 34, Pf growth 96h inconclusive (no result: Lassa entry inh, Marburg entry inh)
CCOc1ncccc1C(=O)Nc1cc(S(=O)(=O)N2CCCCC2)ccc1Cl	Pf growth 48h inconclusive, Lassa entry inh inconclusive, Marburg entry inh inconclusive, Pf growth 96h 0.828µM (no result: Shiga toxin inh, CHX counter)
O=C(c1cc(F)ccc1F)C1CCCN(C(=O)CCN2CCCCO2)C1 (stereo not given)	CHX counter 17, Pf growth 96h inconclusive
COC(=O)c1ccc(NC(=O)c2ccc3nsnc3c2)cc1	none
COCCn1nnnc1C(c1cc(OC)ccc1OC)N1CCc2ccccc2C1 (stereo not given)	Pf growth 48h inconclusive (no result: Pf growth 96h)
CCc1ccc(-c2nc(CS(=O)CC(=O)NCCN3CCCCCC3)c(C)o2)cc1 (stereo not given)	Lassa entry inh inconclusive, CHX counter 27, Marburg entry inh inconclusive
CC1CCc2c(C(=O)NCc3cccnc3)csc2C1 (stereo not given)	none
CCCCCn1c(=N)c(S(=O)(=O)c2ccc(Cl)cc2)cc2c(=O)n3cccc(C)c3nc21	Pf growth 48h 1.9µM, Lassa entry inh inconclusive
Cc1ccc2nc(-c3ccc(Br)o3)oc(=O)c2c1	none (no result: Pf growth 96h)
Cc1ccccc1-c1nc(CS(=O)CC(=O)NCCN2CCOCC2)c(C)o1 (stereo not given)	none (no result: Pf growth 48h, Lassa entry inh, Marburg entry inh)
O=[N+]([O-])c1cc2cccnc2c2ncccc12	Pf growth 48h 4.7µM, Pf growth 96h 9.3µM (no result: Lassa entry inh, Marburg entry inh)

Compound activity (PubChem)
